Experimental findings from PMC4081100, “A DNA-binding-site landscape and regulatory network analysis for NAC transcription factors in Arabidopsis thaliana” are described below.

Experiment in all cases: universal protein binding microarray (PBM); transcription factors of Arabidopsis thaliana; high values mean tight binding
One assay concerns the target T1, GST-ANAC019 NAC domain (Arabidopsis thaliana, UniProt Q9C932 14-162).
T1 sequence: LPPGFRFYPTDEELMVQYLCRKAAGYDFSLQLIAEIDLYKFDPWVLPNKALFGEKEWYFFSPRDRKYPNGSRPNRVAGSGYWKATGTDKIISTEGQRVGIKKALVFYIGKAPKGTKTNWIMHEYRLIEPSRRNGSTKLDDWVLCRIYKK
The conditions noted are these: protein: recombinant; tags: GST; chain copies: 2; dsDNA, one strand shown. The method, boiled down:
(§1)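 Each value is a normalised enrichment score (E-score) describing binding. The GST-tagged proteins, NAC-domain, full-length or DNA-binding-domain, were induced in cells (zinc-finger proteins with zinc acetate added) and purified on glutathione–Sepharose 4B. They were applied at 200 to 500 nM final, in duplicate, to double-stranded custom all-10-mer Agilent 4 × 180K arrays, and gapped and ungapped 8-mers were scored.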

The target in a further assay is T2, GST-ANAC055(1-171) (Arabidopsis thaliana, UniProt Q9LDY8 1-171).
T2 sequence: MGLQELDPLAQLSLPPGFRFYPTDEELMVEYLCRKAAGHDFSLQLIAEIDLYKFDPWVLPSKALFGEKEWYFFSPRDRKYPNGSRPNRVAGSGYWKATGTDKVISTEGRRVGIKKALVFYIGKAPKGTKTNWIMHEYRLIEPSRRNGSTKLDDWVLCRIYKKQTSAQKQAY
As to conditions: protein: recombinant; tags: GST; chain copies: 2; dsDNA, one strand shown. The method, boiled down: as §1

The target in another assay is T3, GST-ATAF1 NAC domain (Arabidopsis thaliana, UniProt Q39013 7-158).
T3 sequence: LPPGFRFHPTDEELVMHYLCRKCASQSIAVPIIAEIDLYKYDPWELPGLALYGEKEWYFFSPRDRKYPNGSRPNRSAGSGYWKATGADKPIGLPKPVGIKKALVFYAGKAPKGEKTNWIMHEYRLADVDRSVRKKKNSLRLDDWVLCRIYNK
The conditions noted are these: protein: recombinant; tags: GST; chain copies: 2; dsDNA, one strand shown. The procedure, abridged:
as §1

For the next assay, the target named is T4, GST-VND3 NAC domain (Arabidopsis thaliana, UniProt Q9FH59 12-162).
T4 sequence: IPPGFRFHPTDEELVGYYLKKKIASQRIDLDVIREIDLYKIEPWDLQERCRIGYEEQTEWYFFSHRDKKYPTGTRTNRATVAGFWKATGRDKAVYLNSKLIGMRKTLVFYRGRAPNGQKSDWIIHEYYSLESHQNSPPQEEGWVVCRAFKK
As to conditions: protein: recombinant; tags: GST; chain copies: 2; dsDNA, one strand shown. The method, boiled down:
as §1

The next assay deals with T5, GST-VND7 NAC domain (Arabidopsis thaliana, UniProt Q9C8W9 9-158).
T5 sequence: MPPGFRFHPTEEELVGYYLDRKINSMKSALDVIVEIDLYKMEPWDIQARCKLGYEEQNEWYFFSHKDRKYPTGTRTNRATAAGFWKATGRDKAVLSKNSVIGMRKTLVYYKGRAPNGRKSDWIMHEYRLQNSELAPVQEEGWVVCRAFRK
The conditions noted are these: protein: recombinant; tags: GST; chain copies: 2; dsDNA, one strand shown. The method, boiled down:
as §1

In another assay the target is GST-WRKY1(266-371) (Arabidopsis thaliana, UniProt Q9SI37 266-371). The conditions noted are these: protein: recombinant; tags: GST; dsDNA, one strand shown. The method, boiled down:
as §1

A further assay deals with T6, GST-ANAC092(1-176) (Arabidopsis thaliana, UniProt Q9FKA0 1-176).
T6 sequence: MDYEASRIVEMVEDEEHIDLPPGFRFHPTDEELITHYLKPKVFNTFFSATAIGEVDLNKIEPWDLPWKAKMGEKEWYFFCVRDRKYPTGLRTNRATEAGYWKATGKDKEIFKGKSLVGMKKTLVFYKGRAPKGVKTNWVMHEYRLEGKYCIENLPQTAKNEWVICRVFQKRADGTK
As to conditions: protein: recombinant; tags: GST; chain copies: 2; dsDNA, one strand shown. The procedure, abridged: as §1

The target in assay [1] is T7, GST-ANAC092(1-285) full length (Arabidopsis thaliana, UniProt Q9FKA0 1-285).
T7 sequence: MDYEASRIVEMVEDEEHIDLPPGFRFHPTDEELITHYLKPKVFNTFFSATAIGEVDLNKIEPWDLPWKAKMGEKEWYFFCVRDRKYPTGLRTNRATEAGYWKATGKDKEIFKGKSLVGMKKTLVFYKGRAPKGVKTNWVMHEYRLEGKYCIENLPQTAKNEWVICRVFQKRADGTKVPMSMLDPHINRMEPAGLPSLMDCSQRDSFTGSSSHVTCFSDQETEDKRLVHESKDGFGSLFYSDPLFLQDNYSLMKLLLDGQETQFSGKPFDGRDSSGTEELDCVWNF
The conditions noted are these: protein: recombinant; tags: GST; chain copies: 2; dsDNA, one strand shown. The procedure, abridged: as §1

For a further assay, the target named is T8, GST-NAP(1-166) (Arabidopsis thaliana, UniProt O49255 1-166).
T8 sequence: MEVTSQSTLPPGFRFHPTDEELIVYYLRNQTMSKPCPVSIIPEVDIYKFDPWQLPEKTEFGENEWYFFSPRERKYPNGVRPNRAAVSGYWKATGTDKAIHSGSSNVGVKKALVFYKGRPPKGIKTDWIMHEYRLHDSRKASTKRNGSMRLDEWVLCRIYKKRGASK
The conditions noted are these: protein: recombinant; tags: GST; chain copies: 2; dsDNA, one strand shown. The procedure, abridged: as §1

A further assay concerns the target T9, GST-NST2(1-184) (Arabidopsis thaliana, UniProt Q9M274 1-184).
T9 sequence: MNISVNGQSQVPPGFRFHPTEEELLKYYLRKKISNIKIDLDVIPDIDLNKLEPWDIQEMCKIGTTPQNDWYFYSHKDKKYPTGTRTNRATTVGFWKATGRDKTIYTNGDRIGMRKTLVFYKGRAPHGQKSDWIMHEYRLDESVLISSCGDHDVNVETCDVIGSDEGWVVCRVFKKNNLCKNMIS
The conditions noted are these: protein: recombinant; tags: GST; chain copies: 2; dsDNA, one strand shown. The procedure, abridged:
as §1

For another assay, the target named is GST-NTL6(1-168) (Arabidopsis thaliana, UniProt Q9SCK6 1-168). The conditions noted are these: protein: recombinant; tags: GST; chain copies: 2; dsDNA, one strand shown. The procedure, abridged:
as §1

In another assay the target is T10, GST-NTL8 NAC domain (Arabidopsis thaliana, UniProt Q9XIN7 14-156).
T10 sequence: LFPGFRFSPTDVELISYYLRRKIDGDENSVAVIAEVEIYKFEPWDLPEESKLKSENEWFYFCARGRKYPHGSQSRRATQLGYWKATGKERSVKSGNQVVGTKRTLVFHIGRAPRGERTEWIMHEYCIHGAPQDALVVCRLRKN
The conditions noted are these: protein: recombinant; tags: GST; chain copies: 2; dsDNA, one strand shown. The procedure, abridged:
as §1

GST-NTL6(1-168), sequence (Q9SCK6 1-168): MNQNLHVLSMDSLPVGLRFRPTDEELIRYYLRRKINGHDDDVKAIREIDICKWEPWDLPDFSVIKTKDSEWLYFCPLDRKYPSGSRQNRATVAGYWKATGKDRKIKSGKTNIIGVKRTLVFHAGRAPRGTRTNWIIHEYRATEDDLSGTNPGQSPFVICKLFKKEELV
GST-WRKY1(266-371), sequence (Q9SI37 266-371): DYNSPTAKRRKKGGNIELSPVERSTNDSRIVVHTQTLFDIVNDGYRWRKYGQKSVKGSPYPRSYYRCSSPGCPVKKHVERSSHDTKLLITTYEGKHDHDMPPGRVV

With AGTCGTGC, the binding signal is 0.412 E-score in the assay with GST-ANAC019 NAC domain; 0.341 E-score in the assay with GST-ANAC055(1-171); 0.264 E-score in the assay with GST-ATAF1 NAC domain; 0.324 E-score in the assay with GST-VND3 NAC domain; 0.273 E-score in the assay with GST-VND7 NAC domain; 0.294 E-score in the assay with GST-WRKY1(266-371).

Consider ACACGGCT, for which the binding signal with GST-ANAC092(1-176) was 0.181 E-score; with GST-ANAC019 NAC domain, 0.418 E-score; with GST-ANAC055(1-171), 0.347 E-score; with GST-ATAF1 NAC domain it was 0.264 E-score; in assay [1], 0.335 E-score; in the assay with GST-NAP(1-166) it was 0.194 E-score. In addition, the binding signal with GST-VND3 NAC domain amounted to 0.348 E-score; with GST-VND7 NAC domain, 0.321 E-score.

For the sequence CTTGACCA, the binding signal in the assay with GST-ANAC092(1-176) came to 0.0818 E-score; with GST-ANAC019 NAC domain it was 0.0734 E-score; with GST-ANAC055(1-171), 0.104 E-score; with GST-ATAF1 NAC domain it was 0.145 E-score; with GST-NST2(1-184), 0.1 E-score; in the assay with GST-VND3 NAC domain, 0.119 E-score. The binding signal with GST-WRKY1(266-371) was 0.484 E-score.

Take TGGTCAAA: the binding signal with GST-ANAC092(1-176) was determined as 0.0858 E-score; with GST-ATAF1 NAC domain it was 0.062 E-score; in assay [1], 0.0538 E-score; in the assay with GST-VND3 NAC domain it was 0.118 E-score; with GST-WRKY1(266-371), 0.491 E-score.

In the case of AATAGTCA, the binding signal with GST-ANAC055(1-171) amounted to 0.0507 E-score; with GST-ATAF1 NAC domain, 0.061 E-score; in assay [1] it was 0.113 E-score; with GST-NST2(1-184), 0.0657 E-score; with GST-VND3 NAC domain it was 0.178 E-score; in the assay with GST-VND7 NAC domain, 0.143 E-score. Besides, in the assay with GST-WRKY1(266-371), the binding signal came to 0.413 E-score.

Consider CTTGACTC, for which the binding signal in the assay with GST-ANAC092(1-176) came to 0.0601 E-score; in the assay with GST-ATAF1 NAC domain, 0.0754 E-score; with GST-VND3 NAC domain it was 0.0677 E-score; with GST-WRKY1(266-371), 0.466 E-score.

On to AGAGTCAA, for which the binding signal in the assay with GST-ANAC019 NAC domain turned out to be 0.108 E-score; with GST-NST2(1-184) it was 0.0818 E-score; with GST-VND3 NAC domain it was 0.0953 E-score; with GST-VND7 NAC domain it was 0.0931 E-score; in the assay with GST-WRKY1(266-371), 0.48 E-score.

As to CTATTGAC, the binding signal with GST-NTL6(1-168) turned out to be 0.075 E-score; with GST-ANAC055(1-171) it was 0.0817 E-score; with GST-ATAF1 NAC domain, 0.0721 E-score; with GST-NAP(1-166) it was 0.0658 E-score; with GST-VND3 NAC domain, 0.06 E-score; with GST-WRKY1(266-371), 0.451 E-score.

As to TGACTAAA, the binding signal came to 0.0547 E-score with GST-NTL6(1-168); 0.0691 E-score with GST-ANAC019 NAC domain; 0.111 E-score with GST-NST2(1-184); 0.0682 E-score in the assay with GST-VND3 NAC domain; 0.0902 E-score with GST-VND7 NAC domain; 0.42 E-score with GST-WRKY1(266-371).

Regarding GTTGACAA, the binding signal came to 0.127 E-score with GST-ANAC055(1-171); 0.195 E-score in the assay with GST-ATAF1 NAC domain; 0.055 E-score in assay [1]; 0.116 E-score in the assay with GST-NAP(1-166); 0.0521 E-score in the assay with GST-VND3 NAC domain; 0.0726 E-score in the assay with GST-VND7 NAC domain. Also, in the assay with GST-WRKY1(266-371), the binding signal worked out at 0.446 E-score.

Regarding AGTCAATC, the binding signal turned out to be 0.0925 E-score with GST-ANAC092(1-176); 0.0768 E-score in the assay with GST-NTL6(1-168); 0.0741 E-score with GST-ANAC019 NAC domain; 0.0533 E-score with GST-ATAF1 NAC domain; 0.0868 E-score in [1]; 0.0978 E-score with GST-NAP(1-166). The binding signal amounted to 0.0674 E-score with GST-NST2(1-184), 0.122 E-score with GST-NTL8 NAC domain, 0.0908 E-score with GST-VND3 NAC domain and 0.468 E-score with GST-WRKY1(266-371).

Regarding AGTCAACG, the binding signal with GST-ANAC019 NAC domain was determined as 0.0747 E-score; in assay [1], 0.0699 E-score; with GST-NAP(1-166), 0.0565 E-score; with GST-NST2(1-184) it was 0.114 E-score; in the assay with GST-VND3 NAC domain, 0.115 E-score; with GST-WRKY1(266-371), 0.494 E-score.

As to AGGGAAAT, the binding signal worked out at 0.137 E-score in the assay with GST-ANAC092(1-176); 0.0669 E-score with GST-NTL6(1-168); 0.0765 E-score in the assay with GST-ANAC019 NAC domain; 0.112 E-score with GST-ATAF1 NAC domain; 0.106 E-score in assay [1]; 0.0566 E-score with GST-NST2(1-184). Also, the results for the binding signal in the assay with GST-NTL8 NAC domain and in the assay with GST-VND3 NAC domain were 0.406 E-score and 0.0592 E-score, respectively.

With GGTCATAC, the binding signal with GST-NAP(1-166) was found to be 0.108 E-score; in the assay with GST-VND3 NAC domain it was 0.115 E-score; with GST-WRKY1(266-371) it was 0.421 E-score.

For the sequence ATTGACTG, the binding signal came out at 0.071 E-score with GST-NTL6(1-168); 0.0846 E-score with GST-ATAF1 NAC domain; 0.0623 E-score with GST-NST2(1-184); 0.0613 E-score in the assay with GST-NTL8 NAC domain; 0.05 E-score with GST-VND7 NAC domain; 0.465 E-score with GST-WRKY1(266-371).
